# Experimental data: PubChem BioAssay (Tox21)
# Results filed as inconclusive are left out. Where a call stands in place of a potency, no number is given. Unmarked numbers belong to inactive results. Active and inactive are the calls of the source. The call rests on the fitted dose curve; in most records, active means well fitted inhibition curve with a large enough effect in the signal ratio in the repeat runs (not every such curve was filed as active); inconclusive means weak or mixed curves, or effect the other way; inactive means flat fitted curve, though single readings scatter; the % refers to the signal ratio.
# Experiment: cAMP Responsive Elements (CRE) small molecule antagonists, cell-based qHTS assay (AID 1963591)
# Settings: CRE-bla HEK293T, beta-lactamase FRET ratio; series mostly up to 92.4 µM
# Description: U.S. Tox21 Program National Center for Advancing Translational Sciences [NCATS] Division of Preclinical Innovation [DPI] U.S. Environmental Protection Agency [EPA] National Institutes of Environmental Health Sciences [NIEHS] National Toxicology Program [NTP] U.S. Food and Drug Administration [FDA] Tox21 Assay Overview: CREB (cyclic-AMP Responsive Element Binding Protein) is a cellular transcription factor. It binds to certain DNA sequences called cAMP Responsive Elements (CRE) and regulates the transcription of the genes. […] This cell line can be used to find agonists/antagonists of the cyclic AMP signaling pathway. The activation of the report gene under culture conditions can be detected by fluorescence intensity. This cell line has been used to screen the Tox21 10K compound library to […].
# Tox21 Assay Protocol Summary: CRE-bla Hek 293T cells were suspended in assay medium (DMEM containing 10% dialyzed FBS, 0.1 mM NEAA, 1 mM sodium pyruvate and 25 mM HEPES) and dispensed at 2,000 cells/4 uL /well into 1536-well black wall/clear bottom plates using a Multidrop Combi (ThermoFisher Scientific, Waltham, MA) dispenser. After the assay plates were incubated at 37 C/5% CO2 for 18 hrs, 23 nL of compounds dissolved in DMSO, positive controls or DMSO only was transferred to the assay plate by a pintool workstation (Kalypsys, San Diego, CA), followed by addition of 1 […] uL of 1.25uM NKH477 (0.25 uM as final concentration) in assay medium using a Flying Reagent Dispenser (Aurora Discovery, San Diego, CA). The plates were incubated at 37 C and 5% CO2 for 3 hrs. Then 1 uL of LiveBLAzer B/G FRET substrate (Invitrogen, Carlsbad, CA) was added to each well using Bioraptr Flying Reagent Dispenser (FRD, Aurora Discovery, San Diego, CA). The plates were incubated at room temperature for 2 h.
# Potency means the concentration at half of the fitted maximal effect.
SMILES,Potency,"activity change, negative = inhibition"
CCOP(=S)(S)OCC,inactive,
O=C(O)CCCCCCNC1c2ccccc2CCc2ccccc21,inactive,
O=[N+]([O-])c1ccc(Cl)c(Cl)c1Cl,inactive,
CCCSP(=O)(OCC)Oc1ccc(Br)cc1Cl (stereo not given),inactive,
CCCSP(=S)(OCC)Oc1ccc(SC)cc1 (stereo not given),inactive,
CN(C1CCCCC1)C1CCCCC1,inactive,
CCOP(=O)(OCC)Oc1cc(C)nc(C(C)C)n1,inactive,
NNC(=O)c1cccnc1,inactive,
CC(=O)[O-].CC(=O)[O-].O.O.O.[Pb+2],inactive,
CCC[CH2][Sn]([CH2]CCC)([O]C(C)=O)[O]C(C)=O,inactive,
CCOCCOC(C)=O,12.8 µM (active),
COc1ccc(OC)c(C=O)c1,inactive,
Cc1cc(=O)[nH]o1,inactive,
Cc1ccc2nc3sc(=O)sc3nc2c1,,1.33% [at 18.9 µM]
O=c1[nH]c2cc(Cl)ccc2n1C1CCNCC1,inactive,
C#CCN1C(=O)COc2cc(F)c(N3C(=O)C4=C(CCCC4)C3=O)cc21,inactive,
COc1cc(CC#N)cc(OC)c1OC,inactive,
CCc1ccc(C2CCNCC2)cc1,inactive,
C=C(Cl)Cl,inactive,
CC1=C(C(=O)O)N2C(=O)[C@@H](N)[C@H]2SC1,,-4.67% [at 18.9 µM]

SMILES,Potency,"activity change, negative = inhibition"
O=[N+]([O-])c1cc(Cl)c(Cl)cc1Cl,inactive,
CCC1(CCC(C)C)C(=O)NC(=O)NC1=O,inactive,
[O-][Cl+3]([O-])([O-])O,inactive,
O=C1c2ccccc2C(=O)C1C(=O)C(c1ccccc1)c1ccc(Cl)cc1 (stereo not given),inactive,
CCOC(=O)NC(O)C(Cl)(Cl)Cl (stereo not given),inactive,
CC(C)NCC(O)c1ccc(N)c(C#N)c1 (stereo not given),inactive,
c1ccc(OCC2CO2)cc1 (stereo not given),inactive,
CC(N)=S,inactive,
O=[N+]([O-])c1ccc2ccc3cccc4ccc1c2c34,inactive,
CC1CCCCC1NC(=O)Nc1ccccc1 (stereo not given),inactive,
Clc1cc(Cl)c(-c2cc(Cl)c(Cl)cc2Cl)cc1Cl,inactive,
O=C(Cl)C(Cl)(Cl)Cl,inactive,
CN(N=O)c1ccc([N+](=O)[O-])cc1,inactive,
CC(=O)OC1(c2ccccc2)CCN(CCc2ccccc2)CC1,inactive,
CNC(=O)Oc1ccc(N(C)C)c(C)c1,inactive,
CN1[C@@H]2CC[C@H]1CC(O)C2 (stereo not given in full),inactive,
ClC(Cl)C(Cl)Cl,inactive,
CCCCc1ccc(O)cc1,inactive,
CN1C2CCC(C)(C)C1CC(OC(=O)C(O)(c1cccs1)c1cccs1)C2 (stereo not given),inactive,
Oc1cc(Cl)c(Cl)c(Cl)c1,inactive,
